Source: PubChem (National Center for Advancing Translational Sciences (NCATS))
Only some compounds are listed: those with a hit (about 2.2% of all), similar ones and a draw of the others.
Pin1 inhibitor: human Pin1 inhibition; Q13526; Pin1 FP peptide displacement, HiFluor488, 10 min; Potency, µM (series often up to 115 µM), without a hit: at the top dose activity, negative = inhibition, actives largely listed as inhibitors; hit rate 0.009% among 390,000; active = well fitted inhibition curve with a large enough effect in the polarisation, with a control signal flat, not every such curve was filed as active; inconclusive = small, poorly fitted or top-dose-only effect, or effect the other way, or a change in a side signal; inactive = no such curve, though single readings can be large or run the other way; the % refers to the polarisation; note: % is set by controls: 0 for no effect and ±100 for the full control effect
Target sequence (Q13526 whole entry, looked up): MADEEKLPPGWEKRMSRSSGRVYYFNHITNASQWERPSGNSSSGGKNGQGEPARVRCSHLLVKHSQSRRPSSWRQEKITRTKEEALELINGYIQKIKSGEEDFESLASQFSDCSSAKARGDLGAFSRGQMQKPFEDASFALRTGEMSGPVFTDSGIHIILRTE
Nrf2 inh: inhibitors of Nrf2 signaling | hit rate 2.1% among 360,000 | Potency, µM (titrated, usually from 46 µM), for the others: top-dose activity change, negative = inhibition, hits mostly inhibitors | A549 ARE-Fluc reporter, luciferase luminescence, 18-24 h; note: % is set by controls: 0 for no effect and ±100 for the full control effect; nearly all actives have a fitted effect of over 60% in size
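In this cell-based qHTS, ARE-driven firefly luciferase in A549 cells reports Nrf2 activity; the luminescent signal after BugLite lysis is the measured value, with a prior CellTiter-Fluor read for cell health.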
Nrf2 activator: activates Nrf2 signaling; AREc32 ARE-luciferase reporter (MCF7-derived line), luminescence, 24 h; Potency, µM (highest dose often 46.1 µM), without a hit: at the highest dose activation, usual class: activators; hit rate 0.31% among 410,000; note: % of control where 0% means no effect; nearly all actives have a fitted effect of over 65% in size
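AREc32 cells carrying an ARE-driven firefly luciferase reporter were seeded at 1000 cells/well in OPTI-MEM with 5% FBS, then exposed to compound for 24 hr at 37 deg C. Luminescence was read with Steady-Glo after 30 min at RT.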
A549 tox: counter-screen for Nrf2 inhibitors: cytotoxicity in A549 cells; A549 ARE-Fluc cells, CellTiter-Fluor viability, 18-24 h; Potency, µM (doses to about 46 µM), inactives show at the top dose activity change, negative = cytotoxicity, hits mostly inhibitors; hit rate 0.16% among 390,000; AID 504648; note: % is set by controls: 0 for no effect and ±100 for the full control effect
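A549 ARE_Fluc cells in 5% FBS OPTI-MEM were exposed to compounds in concentration-response for 18-24 h at 37 deg C. Viability was read by CellTiter-Fluor fluorescence (Ex 405/Em 525) after 30 min, before the luciferase read.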
* hit, by the source's call; ? = inconclusive; . = not tested or not shown. Unless noted, calls come from the whole dose curve; as a rule, active = well fitted curve in the direction sought with a large enough effect; inconclusive = small, poorly fitted or top-dose-only effect, or another doubt; inactive = no such curve, though single readings can be large; an effect the other way counts as inactive or inconclusive. Potency is the fitted concentration of half-maximal effect.

SMILES	Pin1 inhibitor	Nrf2 inh	Nrf2 activator	A549 tox
Cc1ccc(NC(=O)CSc2nc(-c3ccco3)nc3cc(=O)[nH]n23)c(Cl)c1	?	5.9%	4.2%	-3.1%
COc1ccc(C(CNC(=O)c2cccc(S(=O)(=O)N3CCCc4ccccc43)c2)N(C)C)cc1 (stereo not drawn)	1.3%	1.0%	9.8%	-22.9%
COc1ccc(CCN(C)c2ccc(S(=O)(=O)N3CCCC3)cc2[N+](=O)[O-])cc1OC	6.9%	?	3.9%	-19.9%
CCN(CC)S(=O)(=O)c1cc(NC(=O)C2CC(=O)N(Cc3ccccc3)C2)ccc1Cl (stereo not drawn)	?	18.4µM*	0.4%	-11.3%
Cc1nnc(Cc2ccco2)c2n[nH]c(C)c12	.	.	11.2µM*	.
Cc1ccc(C(=O)Nc2ccccc2N2CCCCC2)cc1[N+](=O)[O-]	4.4%	11.6µM*	3.5%	0.5%
O=C1N[C@@H](Cc2c[nH]c3ccccc23)COC(=O)[C@H](Cc2ccc(F)cc2)C/C=C\C[C@H]1CC(=O)N(CCO)Cc1ccccc1	3.5%	25.9µM*	-2.8%	?
O=C(O)CSCC(=O)N1CCN(c2ccnc3cc(Cl)ccc23)CC1	-6.5%	-6.6%	-0.7%	-9.2%
CN(C)c1ccc(NC(=O)CN2C(=O)c3ccccc3Sc3ccc(C(=O)N4CCCC4)cc32)cc1	4.0%	.	10.0%	-4.3%
CN(C)S(=O)(=O)c1ccc(C(=O)Nc2nnc(SCC(=O)N3CCOCC3)s2)cc1	.	.	0.1%	.
CCc1ccc([C@@H]2CC=C(C(=O)O)[C@H](c3ccc(C(C)(C)C)cc3)N2S(=O)(=O)c2ccc(C)cc2)cc1	.	20.6µM*	0.9%	?
CCCCNC(=O)CNC(=S)N(Cc1ccccc1)Cc1cccs1	0.0%	23.1µM*	1.9%	-15.9%
N=c1n(CCN2CCOCC2)c2ccccc2n1CC(=O)c1cccc([N+](=O)[O-])c1	-0.1%	0.6%	3.16µM*	-1.6%
COc1ccc(-c2ccccc2C2C3C=CCCC3(C)C(=O)N2Cc2ccccc2)cc1 (stereo not drawn)	0.6%	?	.	-7.9%
COc1ccc(S(=O)(=O)N2CCN(c3nc(-c4ccccc4)nc4ccccc34)CC2)cc1	0.9%	-11.9%	.	6.4%
COc1ccc(OC)c(Nc2nc3ccccc3n3c(C)nnc23)c1	-0.6%	8.9%	0.3%	-4.2%
C=CCOc1ccc(/C=C/C(=O)OCC(=O)N2CCC(c3ccccc3)=N2)cc1	-6.1%	20.6µM*	1.0%	-0.7%
O=C(NCCSCc1ccccc1)c1ccc(C2SCC(=O)N2Cc2ccccc2)cc1 (stereo not drawn)	?	10.3µM*	3.1%	-6.8%
COc1cc(OC)c(NC(=O)c2ccc(F)cc2)cc1Cl	3.0%	?	3.4%	4.1%
CC(=O)N1CCN(c2ccc(NC(=O)c3ccc(N4CCCC4)c([N+](=O)[O-])c3)cc2Cl)CC1	-3.4%	23.1µM*	0.2%	-14.1%
Nn1c(Nc2ccccc2)nc2sc3c(c2c1=O)CCC3	11.3%	16.4µM*	4.2%	-12.7%
Cc1ccc(-n2c3nc(=O)[nH]c(=O)c-3cc3cc([N+](=O)[O-])ccc32)cc1C	?	14.6µM*	3.4%	?
O=c1c2ccccc2nc(N/N=C/c2c(O)ccc3ccccc23)n1O	?	6.51µM*	4.6%	?
COc1ccc(C2Nc3ccccc3C(=O)N2Cc2ccccc2)cc1Oc1ccc(NC(C)=O)cc1 (stereo not drawn)	13.3%	?	.	-11.2%
O=C(NC1CCCCC1)C(c1cccnc1)N(C(=O)CCl)c1cccc(Cl)c1 (stereo not drawn)	1.6%	?	12.6µM*	-18.7%
SMILES	Pin1 inhibitor	Nrf2 inh	Nrf2 activator	A549 tox
CCNc1cccc(S(=O)(=O)N2CCN(S(=O)(=O)c3ccc4c(c3)OCCO4)CC2)c1	-1.8%	?	.	-8.0%
CC(C)(C)OC(=O)NCc1nnc(C(C(=O)OCc2ccccc2)c2ccccc2)s1 (stereo not drawn)	1.5%	15.6%	.	-4.2%
O=C1C[C@H](c2ccc3ccccc3c2)N1S(=O)(=O)c1ccccc1[N+](=O)[O-]	-17.8%	12.0%	.	4.2%
CCCN1CCC(=O)N(CCSc2ccc(Br)cc2)CC1	-1.4%	?	.	-11.2%
CN1CCN(c2nc3c(=O)[nH]c(N)nc3n2C2OC(CO)C(O)C2O)CC1 (stereo not drawn)	1.9%	?	.	1.5%
CC(C)(C)OC(=O)NS(=O)(=O)Nc1ccccc1Br	-13.3%	1.7%	.	0.9%
O=C(NNc1ccccc1C(F)(F)F)c1sccc1Cl	-3.7%	2.8%	.	0.8%
CC(C)Oc1cccc(-c2ccnc(N3CCC(C(N)=O)CC3)n2)c1	-0.5%	.	.	.
CCC12CN3CC(CC)(CN(C1)C3c1cc(Br)ccc1OC)C2=O (stereo not drawn)	-5.7%	-9.1%	-0.2%	-7.3%
O=[N+]([O-])c1ccccc1NCc1ccc(O)c2ncccc12	-6.9%	6.51µM*	.	?
CC1C(=O)N2CCCc3cc(S(=O)(=O)NCCc4ccccc4)cc1c32 (stereo not drawn)	1.6%	16.4µM*	-0.4%	-1.8%
CCn1c(CN2CCC(C)CC2)nc2cc(NC(=O)COc3ccc(Cl)c(C)c3)ccc21	-0.8%	14.6µM*	1.1%	?
O=C(c1ccc(Cl)cc1)C1CCN(C(=O)NC2CCCCC2)CC1	2.3%	18.4µM*	-0.2%	-8.5%
COc1ccc(CN(C)C(=O)c2cccc(S(=O)(=O)N3CCN(c4ccccc4)CC3)c2)c(OC)c1OC	0.3%	10.3µM*	1.9%	-19.9%
CC(C)Oc1cccc(C2CC(=O)Nc3cc4c(cc32)OCO4)c1 (stereo not drawn)	-0.8%	16.4µM*	1.1%	-19.0%
COc1ccc(OC)c(C(=O)N(C[C@H]2CC[C@@H]([C@@H]3CC[C@H](CO)O3)O2)C(C(=O)NC(C)(C)C)c2ccc(-c3ccccc3)cc2)c1 (stereo partly drawn)	?	25.9µM*	5.2%	?
O=C1NC[C@@H](c2ccccc2)OC(=O)[C@H](Cc2ccc(F)cc2)C/C=C\C[C@@H]1CC(=O)N(CCO)Cc1ccccc1	?	25.9µM*	10.2%	?
CCOc1ccc(C(=O)c2cn(Cc3ccc(Cl)cc3)c3cc(OC)c(OC)cc3c2=O)cc1	22.1%	?	0.4%	14.6µM*
O=C(c1ccc2c(c1)OCCO2)C1CCN(S(=O)(=O)c2ccccc2F)CC1	12.5%	13µM*	-0.4%	-20.5%
CCOc1ccc(C2c3c(oc4ccc(C)cc4c3=O)C(=O)N2c2nc(C)c(C)s2)cc1OC (stereo not drawn)	0.0%	7.0%	0.1%	-3.3%
COc1cc(OC)cc(-c2cc3nc(C)c(CCC(=O)NC(C)CCc4ccco4)c(C)n3n2)c1 (stereo not drawn)	?	?	-0.4%	1.1%
O=[N+]([O-])c1ccc(O)c(/C=N/Nc2ccc(Cl)nn2)c1	6.8%	3.66µM*	-0.6%	?
CC12CCC(=O)C=C1C(O)CC1C2CCC2(C)C1CCC2(O)C(=O)CO (stereo not drawn)	4.3%	-15.7%	-0.1%	-4.0%
O=C(C[n+]1cccc2ccccc21)c1ccc(Cl)cc1	?	32.2%	1.8%	8.9%
O=C(NCc1ccc2c(c1)OCO2)C(=O)NCC1OCCN1S(=O)(=O)c1ccc(Cl)cc1 (stereo not drawn)	8.4%	25.9µM*	-0.1%	-4.9%
COc1cccc(C(=O)Nc2ccccc2-c2nnc(-c3ccc(C(C)(C)C)cc3)o2)c1	-0.2%	4.2%	0.5%	-4.2%
